Source: PubChem BioAssay AID1063 (University of Pittsburgh Molecular Library Screening Center, 2008)
About 18,000 (9%) of roughly 200,000 compounds were called active. Shown is part of a subset that was picked to be rich in actives. A number with no mark means an inactive call. No stated cut-off is given here; in the data, active means inhibition above about 50%; inactive means the rest.

assay: antileishmanial activity against promastigotes – primary screen (AID 1063); conditions: Leishmania major promastigotes, resazurin fluorescence viability; at 10 µM; active compounds read high;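 further: promastigotes grown with compound for 44 hours at 28 °C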

Row | Compound | inhibition
1 | COc1cc(CC(=O)NCc2cccs2)cc(OC)c1OC | -3.33%
2 | COCCn1c(C)cc(C(=O)CSc2ncnc3sc4c(c23)CCC4)c1C | -5.34%
3 | COC(=O)c1sccc1NC(=O)c1cc(OC)c(OC)c(OC)c1 | 8.27%
4 | Cc1ccc(F)cc1NC(=O)c1ccc2c(c1)OCO2 | -6.66%
5 | CC(C)(C)C(=O)NCCCNc1ccc([N+](=O)[O-])cc1 | -6.51%
6 | Cc1ccc(Cl)c(NC(=O)CN2CCN(C=O)CC2)c1 | -1.88%
7 | O=C1c2ccccc2NC(c2ccccn2)N1NS(=O)(=O)c1ccccc1 (configuration not stated) | 2.46%
8 | CC(=O)c1c(C)[nH]c(C(=O)OCC(=O)Nc2cc(S(=O)(=O)N3CCCCC3)ccc2C)c1C | 95.4% (active)
9 | Cc1cc(C2=NNC(=Nc3ccc(S(=O)(=O)N4CCOCC4)cc3)SC2)c(C)n1CC1CCCO1 (configuration not stated) | -7.5%
10 | Cc1ccc(S(=O)(=O)Cn2nnnc2CN2CCN(Cc3ccc4c(c3)OCO4)CC2)cc1 | 93.4% (active)
11 | CC1CC2=C(CC1/C=N/NC(N)=S)C(C)(C)CCC2 (configuration not stated) | 100% (active)
12 | COC(=O)c1ccc(NC(=O)c2cc(Cl)ccc2OC)cc1 | -3.49%
13 | CCc1c(O)cc2n(c1=O)-c1ccccc1C2(C)C | 51.1% (active)
14 | CCCC(=O)Nc1nnc(-c2ccccc2)o1 | -6.09%
15 | O=C(C1=C[C@H](c2ccc(C(F)(F)F)cc2)C[C@H](OCc2ccc(CO)cc2)O1)N1CCN(Cc2ccccc2)CC1 | 25.6%
16 | Cc1ccc(S(=O)(=O)NCCC(=O)Nc2ccc(C)c(Cl)c2)cc1C | 4.01%
17 | CN(CCN1CCOCC1)Cc1nc(-c2ccc3c(c2)OCO3)no1 | 39.3%
18 | CCOc1ccc(C(=O)NC(=S)Nc2ccc(N3CCOCC3)c(Cl)c2)cc1[N+](=O)[O-] | 100% (active)
19 | CCN1CCN(C(=O)CN(C)S(=O)(=O)c2ccc3ccccc3c2)CC1 | 0.63%
20 | Cc1ccccc1-n1c(C)cc(/C=C2\NC(=O)NC2=O)c1C | 7.26%
21 | CN(C)S(=O)(=O)c1ccc2oc(SCC(=O)Nc3ccccc3F)nc2c1 | 2.57%

Row | Compound | inhibition
22 | COc1ccnc(Oc2ccccc2)c1-c1ncn[nH]1 | -5.3%
23 | C(=N\N1CCN(c2ccccn2)CC1)/C1=C(N2CCOCC2)C(=C/c2ccccc2)/CC1 | 15.2%
24 | COc1ccc(-n2nc(C(=O)Nc3cc(OC)c(OC)c(OC)c3)c3ccccc3c2=O)c(OC)c1 | 0.87%
25 | COc1cccc(NC(=O)Cn2c3ccccc3c3nc4n(c(=O)c32)CCS4)c1 | 1.79%
26 | O=C(Cn1c(N2CCN(C/C=C/c3ccccc3)CC2)nc2ccccc21)c1ccccc1 | 53.2% (active)
27 | CCN(CC)CCOc1ccc2c(c1)C(=NNC(=O)c1ccccn1)c1cc(OCCN(CC)CC)ccc1-2 | 101% (active)
28 | CC(CC(=O)O)C(=O)c1ccc(Cl)c([N+](=O)[O-])c1 (configuration not stated) | -1.01%
29 | CCN=c1sc(C(=O)Nc2ccccc2)c(C)n1CC | -3.21%
30 | CC(C)N(C(=O)CSc1nc(COc2ccccc2)nc2ccccc12)C(C)C | 21.6%
31 | O=C(CN1CCN(C(=O)c2cccc(F)c2)CC1)Nc1ccccc1F | -5.19%
32 | CC(=O)Nc1ccc(S(=O)(=O)Nc2ccc(-c3ccc4nnc(C)n4n3)cc2)cc1 | -6.31%
33 | COC(=O)C(=Nc1ccccc1)/C(C(=O)C(=O)N(C)c1ccccc1)=C(\O)c1ccc(Cl)cc1 | -4.81%
34 | COCCn1c(Cc2cccn2C)nnc1SCC(=O)Nc1nccs1 | 1.7%
35 | CCN(CC)CC(=O)Nc1sc2c(c1C(=O)c1ccccc1C)CCC2 | 47.2%
36 | CC1=NN(c2ccccc2)C(=O)C1C(=O)c1ccc([N+](=O)[O-])cc1 (configuration not stated) | -7.88%
37 | CCCOc1ccc(C(=O)NCCc2ccccc2)cc1 | 7.66%
38 | O=C(CSc1nc2ccccc2[nH]1)c1cccs1 | 8.11%
39 | CS(=O)(=O)c1sc2nc(-c3ccccc3)cc(-c3ccccc3)c2c1N | 3.87%
40 | Nn1c(SCC(=O)Nc2nccs2)nncc1=O | -3.46%
41 | Cc1[nH]n(-c2ccccc2)c(=O)c1/C=N/NC(=O)c1ccoc1C | 96.8% (active)
42 | Cc1ccc(C2CC(c3cccc(NS(C)(=O)=O)c3)=NN2S(C)(=O)=O)cc1 (configuration not stated) | 10.8%

Row | Compound | inhibition
43 | O=S1(=O)CC/C(=N\Nc2ccc(F)cc2)c2ccsc21 | -11.7%
44 | Cn1cc([N+](=O)[O-])c(C(=O)Nc2cnn(Cc3ccc(F)cc3)c2)n1 | 98.6% (active)
45 | COc1ccccc1/C=N\Nc1cc(C)nc(-n2nc(C)cc2C)n1 | 98.9% (active)
46 | Cc1cccc(N2C(=O)CC(SC(N)=Nc3ccccc3)C2=O)c1 (configuration not stated) | 45.7%
47 | Oc1ccccc1C=NC1CCCCC1N=Cc1ccccc1O (configuration not stated) | -8.81%
48 | O=C(Nc1nc(-c2ccc(-c3ccccc3)cc2)cs1)c1cnccn1 | 47.8%
49 | Cc1ccc2nc(-c3ccncc3)cc(C(=O)Nc3ccc4c(c3)OCCO4)c2c1 | 5.91%
50 | CN(CCc1ccccn1)C(=O)CCC1CCCN(Cc2ccccc2OC(F)F)C1 (configuration not stated) | 67.9% (active)
51 | CSc1nc2nc(-c3cccc(C(F)(F)F)c3)ccn2n1 | -7.55%
52 | CCN1C(=O)/C(=c2\s/c(=C3\Sc4ccccc4N3C)c(=O)n2C)N(C)C1=S | -4.84%
53 | COc1cc(SC#N)ccc1N=Cc1c(C)[nH]n(-c2ccc(C)cc2)c1=O | 100% (active)
54 | Cc1ccc(OCCCCN2CCCCC2)c(Br)c1 | 97.8% (active)
55 | CCNC(=O)CC1C(=O)N(c2ccc(OC)cc2)C(=S)N1CCc1ccncc1 (configuration not stated) | -4.31%
56 | CCCC1CCC(=NNC(=S)NCCc2ccccc2)CC1 (configuration not stated) | -9.55%
57 | CC(=O)Nc1ccccc1OC(=O)N1CCOCC1 | -2.48%
58 | NC(=O)COC(=O)c1sc2cc(F)ccc2c1Cl | -4.95%
59 | O=C(Nc1ccccc1)N1CCN(C(=O)Nc2ccccc2)CC1 | -5.42%
60 | O=C(O)/C=C/c1ccc(OCCCF)cc1 | -5.86%
61 | CSc1ccc(S(=O)(=O)NCc2ccc(Cl)cc2)cc1 | -1.27%
62 | COc1cccc(NC(=O)NCc2ccc(F)cc2)c1 | 2.02%
